Source: PubChem BioAssay (several laboratories)
FAS-TE inh = FAS thioesterase domain inhibitors, primary screen, biochemical, fluorescence intensity, uHTS. Fatty acid synthase (Homo sapiens), P49327. recombinant FAS-TE, OMFH fluorogenic substrate, fluorescence endpoint. inhibition, % at 15 µM. 360,000 tested, 0.67% active;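 active = compounds whose normalised, plate-corrected inhibition of enzyme fluorescence in the single-dose primary screen is 50% or more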
SMARCA2 act = SMARCA2 (BRM) function activators, primary screen, cell-based, luminescence, high throughput | MG213 cells, MMTV-luciferase reporter, dexamethasone, overnight | activation, % at 9.1 µM | 370,000 tested, 1% active; in the data active = activation above about 7.8%
FXN GAA850 act = FXN promoter activators, primary screen, cell-based, luciferase luminescence, HEK293 lucGAA850; HEK293 lucGAA850 FXN promoter luciferase reporter, 24 h; percent of 10 µM SAHA response; activation, % at 6 µM; 360,000 tested, 0.56% active; AID 540364, 2011;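 active = activation above the average of all compounds screened plus 3 SD, cutoff fixed separately per campaign, cut at about 7.5% in these data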
proKLK7 act = proKLK7 zymogen activators, primary screen, biochemical, fluorescence intensity; Kallikrein-7 (Homo sapiens), P49862; purified proKLK7, EDANS-DABCYL substrate fluorescence; 100% is mature enzyme control, 0% vehicle; 370,000 tested, 0.9% active; AID 652039, 2013; activation, % at 7 µM;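 active = activation above the mean of all tested compounds plus 3 SD, computed per campaign excluding outliers beyond control limits, cut at about 13% in these data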
Target sequence (P49862 whole entry, looked up): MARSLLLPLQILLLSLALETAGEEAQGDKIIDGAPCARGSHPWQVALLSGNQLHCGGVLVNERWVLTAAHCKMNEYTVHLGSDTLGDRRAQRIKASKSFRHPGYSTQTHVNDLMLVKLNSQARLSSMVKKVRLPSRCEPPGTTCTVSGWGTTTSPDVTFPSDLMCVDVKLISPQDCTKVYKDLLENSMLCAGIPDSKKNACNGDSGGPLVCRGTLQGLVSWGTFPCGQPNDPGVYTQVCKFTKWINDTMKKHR
FAS-TE inh conf = FAS thioesterase domain inhibitors, confirmation, biochemical, fluorescence intensity, single concentration; shares compounds with FAS-TE inh; recombinant FAS-TE, OMFH fluorogenic substrate; inhibition, % at 15 µM; 2,300 tested, 45% active;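 active = compounds inhibiting the enzyme by at least 50% at 15 µM in any one of the replicates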
Numbers stand for hits. Shown are actives, neighbours in structure and some others; about 2.9% of the full set was active somewhere.

For O=C(Nc1ccccc1)c1ccc(Nc2c([N+](=O)[O-])cc([N+](=O)[O-])c3ccccc23)cc1 the results were FAS-TE inh 69, SMARCA2 act inactive, FXN GAA850 act inactive, proKLK7 act inactive and FAS-TE inh conf inactive.
Cc1ccc(C(=O)N2CCC3(CC2)Oc2ccc(F)cc2C(=O)C32CC(c3ccc(Cl)cc3)=NO2)s1 (stereo unspecified) was read as FAS-TE inh 87.4, SMARCA2 act inactive, FXN GAA850 act inactive, proKLK7 act inactive and FAS-TE inh conf inactive.
CN1CCN(c2ccc([N+](=O)[O-])cc2/C=N/NC(=O)c2ccc(F)cc2)CC1 was read as FAS-TE inh 52, SMARCA2 act inactive, FXN GAA850 act inactive, proKLK7 act inactive and FAS-TE inh conf 51.
`Cc1cc(N/N=C/c2ccccc2O)nc(-c2ccccc2O)n1` gave FAS-TE inh inactive, SMARCA2 act inactive, FXN GAA850 act inactive and proKLK7 act inactive.
Nc1ccn(CC(=O)NCCCc2ccccc2)c(=O)n1 was read as FAS-TE inh inactive, SMARCA2 act inactive, FXN GAA850 act inactive and proKLK7 act inactive.
CC(OC(=O)c1ccc(Cl)c([N+](=O)[O-])c1)C(=O)N1CCN(Cc2ccccc2)CC1 (stereo unspecified) was read as FAS-TE inh 73.4, SMARCA2 act inactive, FXN GAA850 act inactive, proKLK7 act inactive and FAS-TE inh conf 54.3.
For C[C@H](NC(=O)c1nc[nH]c1C(=O)N[C@@H](CCCCNC(=O)OC(C)(C)C)C(=O)OC(C)(C)C)C(=O)OCc1ccccc1 the results were FAS-TE inh 87.3, SMARCA2 act inactive, FXN GAA850 act inactive, proKLK7 act inactive and FAS-TE inh conf 74.3.
`S=c1nccc(-c2ccc3c(c2)CCO3)[nH]1` gave FAS-TE inh inactive, SMARCA2 act inactive, FXN GAA850 act inactive and proKLK7 act inactive.
Screening COc1ccc2nc(NC(C)=O)sc2c1 returned FAS-TE inh inactive, SMARCA2 act inactive, FXN GAA850 act inactive and proKLK7 act inactive.
For CCCN(CC(=O)Nc1ccc(F)c(F)c1F)C(=O)c1cc([N+](=O)[O-])ccc1N1CCOCC1 the results were FAS-TE inh 53.6, SMARCA2 act inactive, FXN GAA850 act inactive, proKLK7 act inactive and FAS-TE inh conf 51.5.
`Cc1ccc(CCN2CC(C(=O)NCc3ccco3)CC2=O)cc1` (stereo unspecified) gave FAS-TE inh inactive, SMARCA2 act inactive, FXN GAA850 act inactive and proKLK7 act inactive.
For COc1ccc(C(=O)/C(C#N)=N/Nc2ccc([N+](=O)[O-])cc2)cc1 the results were FAS-TE inh 58.7, SMARCA2 act inactive, FXN GAA850 act inactive, proKLK7 act inactive and FAS-TE inh conf inactive.
For CN(C(=O)c1cccc(NC(=O)Cc2ccc(NC(=O)C3CCCN(S(=O)(=O)c4cccc([N+](=O)[O-])c4)C3)cc2)c1)C1CCCC1 (stereo unspecified) the results were FAS-TE inh 69, SMARCA2 act inactive, FXN GAA850 act inactive, proKLK7 act inactive and FAS-TE inh conf inactive.
Screening O=C1OCC2=C1C(c1ccc(F)cc1)c1cc3c(cc1N2)OCO3 (stereo unspecified) returned FAS-TE inh inactive, SMARCA2 act inactive, FXN GAA850 act inactive and proKLK7 act inactive.
Screening CC1CCN(Cc2c(O)ccc3c2O/C(=C\c2ccco2)C3=O)CC1 returned FAS-TE inh inactive and FXN GAA850 act inactive.
For O=C(c1ccoc1)N1CCC2(CC1)Oc1ccc(F)cc1C(=O)C21CC(c2ccc(Cl)cc2)=NO1 (stereo unspecified) the results were FAS-TE inh 74.3, SMARCA2 act inactive, FXN GAA850 act inactive, proKLK7 act inactive and FAS-TE inh conf inactive.
Nc1nc2nn(-c3ccccc3)nc2c(=O)[nH]1 was read as FAS-TE inh inactive, SMARCA2 act inactive, FXN GAA850 act inactive and proKLK7 act inactive.
`Cc1ccc2c(CN3CCOCC3)cc(=O)oc2c1C` gave FAS-TE inh inactive, SMARCA2 act inactive, FXN GAA850 act inactive and proKLK7 act inactive.
Screening CCCCCOC(=O)C1=C(C)NC(=O)NC1c1ccc([N+](=O)[O-])cc1 (stereo unspecified) returned FAS-TE inh 57.9, SMARCA2 act inactive, FXN GAA850 act inactive, proKLK7 act inactive and FAS-TE inh conf 57.3.
O=C(c1ccc2c(c1)OCO2)N1CCC2(CC1)Oc1ccc(F)cc1C(=O)C21CC(c2ccccc2)=NO1 (stereo unspecified) was read as FAS-TE inh 67.4, SMARCA2 act inactive, FXN GAA850 act inactive, proKLK7 act inactive and FAS-TE inh conf inactive.
Screening COc1ccccc1NC(=O)c1nc(S(=O)(=O)Cc2ccccc2)ncc1Cl returned FAS-TE inh 54.7, SMARCA2 act inactive, FXN GAA850 act inactive, proKLK7 act inactive and FAS-TE inh conf inactive.
O=C1CN(C(=O)CSc2nc3cc(Cl)ccc3c(=O)n2Cc2ccccc2)c2ccccc2N1 was read as FAS-TE inh 76.2, SMARCA2 act inactive, FXN GAA850 act inactive, proKLK7 act inactive and FAS-TE inh conf inactive.
COc1ccc2c(c1)c1ncn(Cc3ccco3)c(=O)c1n2C was read as FAS-TE inh inactive, SMARCA2 act inactive, FXN GAA850 act inactive and proKLK7 act inactive.
`Cc1ccc([N+](=O)[O-])cc1S(=O)(=O)N(C(=O)c1ccncc1)c1ccc2oc3c(c2c1)CCCC3` gave FAS-TE inh 72, SMARCA2 act inactive, FXN GAA850 act inactive, proKLK7 act inactive and FAS-TE inh conf inactive.
`C[C@H](NC(=O)c1nc[nH]c1C(=O)N[C@@H](CCCCN)C(=O)OC(C)(C)C)C(=O)OC(C)(C)C` gave FAS-TE inh inactive, SMARCA2 act inactive, FXN GAA850 act inactive and proKLK7 act inactive.
Screening O=C(NC1CC2CCC1C2)c1ccco1 (stereo unspecified) returned FAS-TE inh inactive, SMARCA2 act inactive, FXN GAA850 act inactive and proKLK7 act inactive.
COc1cccc(CN2CC(O)=C(c3nc(-c4ccc(Cl)cc4)cs3)C2=N)c1 was read as FAS-TE inh inactive, SMARCA2 act inactive, FXN GAA850 act inactive and proKLK7 act inactive.
Screening C=CCN(Cc1nc(-c2ccc(OC)c(OC)c2)oc1C)C1CCS(=O)(=O)C1 (stereo unspecified) returned FAS-TE inh inactive, SMARCA2 act inactive, FXN GAA850 act inactive and proKLK7 act inactive.
`COc1ccc(-c2csc(N3C(=O)C4C5c6ccccc6C(c6ccccc65)[C@@H]4C3=O)n2)cc1` (stereo partly specified) gave FAS-TE inh 59, SMARCA2 act inactive, FXN GAA850 act inactive, proKLK7 act inactive and FAS-TE inh conf inactive.
